# Measured values published in PubChem BioAssay (Tox21).
# “And” between values parts separate entries of the source, which are not always exact repeats. Equal values may be shown once. Inconclusive results are not listed. Entries that show only a call come without a potency. Some structures have more than one record in an assay (separate samples or runs), and their calls can disagree. The source made the active and inactive calls. Unless noted, calls follow the shape of the dose curve; as a rule, active = well fitted curve in the direction sought with a large enough effect in the repeat runs; inconclusive = weak or mixed curves; inactive = no such curve, though single readings can be large; an effect the other way counts as inactive or inconclusive.
# Legend:
# [1] = molecular target: Peroxisome proliferator-activated receptor delta (Homo sapiens) (UniProt Q03181); assay: qHTS assay to identify small molecule agonists of the peroxisome proliferator-activated receptor delta (PPARd) signaling pathway (AID 743212; calls by dose curve)
# Summary of the method: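 Read-out: beta-lactamase FRET fluorescence after 2 h room-temperature incubation with LiveBLAzer B/G substrate. Cells were HEK293H carrying a UAS-bla reporter for PPARd, treated at 37 C with DMSO-dissolved compounds.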
# [2] = molecular target: Peroxisome proliferator-activated receptor delta (Homo sapiens) (UniProt Q03181); assay: qHTS assay to identify small molecule antagonists of the peroxisome proliferator-activated receptor delta (PPARd) signaling pathway (AID 743215; active = well fitted inhibition curve with a large enough effect in the signal ratio in the repeat runs, not every such curve was filed as active; the % refers to the signal ratio;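 also: cells stimulated with agonist L165041 at 300 nM final during compound exposure; series mostly up to about 62 µM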)
# Summary of the method: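 HEK293H GeneBLAzer PPARd UAS-bla reporter cells; cpd + L165041 300 nM final, 17 h 37 C; LiveBLAzer B/G FRET substrate 2 h RT; fluorescence intensity read-out. Antagonist mode.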
# [3] = qHTS assay to identify small molecule agonists of the farnesoid-X-receptor (FXR) signaling pathway - cell viability counter screen (AID 743218); also: nearly all actives have a fitted effect of over 45% in size; also: potency is read from the fitted curve at half-maximal effect
# Summary of the method: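 Luminescence from CellTiter-Glo, read after 30 min at RT, reports viability of GeneBLAzer FXR-UAS-bla HEK 293T cells treated 16 h with compounds in the wells used for the beta-lactamase reporter.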
# [4] = molecular target: Vitamin D3 receptor (Homo sapiens) (UniProt P11473); assay: qHTS assay to identify small molecule agonists of the vitamin D receptor (VDR) signaling pathway (AID 743222; calls by dose curve)
# Summary of the method: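 Beta-lactamase reporter readout (LiveBLAzer B/G FRET, 2 h RT) in VDR-bla cells after 16 h compound treatment at 37C, 5% CO2; cells pre-incubated 4 h before pin transfer of DMSO solutions.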
# [5] = molecular target: Vitamin D3 receptor (Homo sapiens) (UniProt P11473); assay: qHTS assay to identify small molecule antagonists of the vitamin D receptor (VDR) signaling pathway (AID 743223; active = well fitted inhibition curve with a large enough effect in the signal ratio in the repeat runs, not every such curve was filed as active; the % refers to the signal ratio; also: potency is read from the fitted curve at half-maximal effect)
# Summary of the method: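 Cells carrying a VDR-driven beta-lactamase reporter (VDR-bla) were co-treated with compound and 3 nM final 1alpha,25-dihydroxyvitamin D3 for 16 h at 37C; reporter activity was measured as FRET substrate fluorescence after 2 h at room temperature.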
# [6] = qHTS assay to identify small molecule antagonists of the peroxisome proliferator-activated receptor delta (PPARd) signaling pathway - cell viability counter screen (AID 743213); also: nearly all actives have a fitted effect of over 50% in size
# Summary of the method: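 HEK293H PPARd UAS-bla cells, 5 h pre-incubation, compound + L165041 300 nM final, 17 h 37 C; B/G FRET substrate 2 h RT; then CellTiter-Glo 30 min RT, luminescence.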
# [7] = molecular target: Bile acid receptor (Homo sapiens) (UniProt Q96RI1); assay: qHTS assay to identify small molecule antagonists of the farnesoid-X-receptor (FXR) signaling pathway (AID 743217; active = well fitted inhibition curve with a large enough effect in the signal ratio in the repeat runs, not every such curve was filed as active; the % refers to the signal ratio)
# Summary of the method: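 Read-out: beta-lactamase FRET fluorescence (LiveBLAzer B/G substrate, 2 h, room temperature) in GeneBLAzer FXR-UAS-bla HEK 293T cells. Compounds were co-dosed with 50 uM chenodeoxycholic acid (final) and incubated 16 h at 37 °C.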
# [8] = molecular target: Bile acid receptor (Homo sapiens) (UniProt Q96RI1); assay: qHTS assay to identify small molecule agonists of the farnesoid-X-receptor (FXR) signaling pathway (AID 743220; active = well fitted activation curve with a large enough effect in the signal ratio in the repeat runs, not every such curve was filed as active; the % refers to the signal ratio)
# Summary of the method: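 FXR-UAS-bla HEK 293T cells carrying a UAS-driven beta-lactamase reporter were plated for 5 h at 37C/5% CO2, then exposed to DMSO-dissolved Tox21 10K compounds for 16 h at 37C. A LiveBLAzer B/G FRET substrate was loaded for 2 h at room temperature before fluorescence reading.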
# [9] = qHTS assay to identify small molecule antagonists of the farnesoid-X-receptor (FXR) signaling pathway - cell viability counter screen (AID 743221; active = well fitted cell-killing curve with a large enough effect in the repeat runs, not every such curve was filed as active; also: nearly all actives have a fitted effect of over 50% in size)
# Summary of the method: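 Multiplexed counter screen: viability of FXR-bla HEK 293T cells under agonist stimulation by chenodeoxycholic acid (50 uM, final) and test compound for 16 h at 37 C, measured by CellTiter-Glo luminescence in the reporter wells.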
# [10] = qHTS assay to identify small molecule agonists of the vitamin D receptor (VDR) signaling pathway - cell viability counter screen (AID 743224); also: series mostly up to about 63 µM; nearly all actives have a fitted effect of over 50% in size
# Summary of the method: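 Cytotoxicity counter screen: VDR-bla cells, 16 h compound exposure at 37C, 5% CO2; CellTiter-Glo luminescence, 30 min RT, same wells as bla read.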
# Peroxisome proliferator-activated receptor delta (Homo sapiens), sequence (Q03181 whole entry, looked up): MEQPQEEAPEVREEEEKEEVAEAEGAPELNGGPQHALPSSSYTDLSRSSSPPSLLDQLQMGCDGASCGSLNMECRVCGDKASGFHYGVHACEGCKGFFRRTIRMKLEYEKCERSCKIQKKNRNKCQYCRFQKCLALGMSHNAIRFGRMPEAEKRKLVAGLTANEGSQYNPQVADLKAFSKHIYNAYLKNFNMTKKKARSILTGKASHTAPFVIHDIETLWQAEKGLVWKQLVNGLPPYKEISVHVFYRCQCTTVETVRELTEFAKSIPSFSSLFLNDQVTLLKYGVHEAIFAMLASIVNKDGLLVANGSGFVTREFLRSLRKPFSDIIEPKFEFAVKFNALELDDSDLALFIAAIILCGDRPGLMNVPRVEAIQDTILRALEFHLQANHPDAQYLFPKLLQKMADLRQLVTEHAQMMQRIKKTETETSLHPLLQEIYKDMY
# Vitamin D3 receptor (Homo sapiens), sequence (P11473 whole entry, looked up): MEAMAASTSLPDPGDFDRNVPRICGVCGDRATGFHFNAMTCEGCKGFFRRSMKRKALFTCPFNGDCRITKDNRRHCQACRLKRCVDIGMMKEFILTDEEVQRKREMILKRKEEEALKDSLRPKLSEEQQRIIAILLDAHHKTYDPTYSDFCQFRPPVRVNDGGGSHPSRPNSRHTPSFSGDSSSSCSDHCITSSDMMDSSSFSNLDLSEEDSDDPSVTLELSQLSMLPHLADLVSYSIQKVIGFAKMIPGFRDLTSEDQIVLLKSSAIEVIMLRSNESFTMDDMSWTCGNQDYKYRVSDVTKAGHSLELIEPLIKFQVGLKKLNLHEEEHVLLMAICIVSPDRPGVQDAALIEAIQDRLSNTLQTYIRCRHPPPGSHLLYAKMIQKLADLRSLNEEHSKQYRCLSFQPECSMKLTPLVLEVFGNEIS
# Bile acid receptor (Homo sapiens), sequence (Q96RI1 whole entry, looked up): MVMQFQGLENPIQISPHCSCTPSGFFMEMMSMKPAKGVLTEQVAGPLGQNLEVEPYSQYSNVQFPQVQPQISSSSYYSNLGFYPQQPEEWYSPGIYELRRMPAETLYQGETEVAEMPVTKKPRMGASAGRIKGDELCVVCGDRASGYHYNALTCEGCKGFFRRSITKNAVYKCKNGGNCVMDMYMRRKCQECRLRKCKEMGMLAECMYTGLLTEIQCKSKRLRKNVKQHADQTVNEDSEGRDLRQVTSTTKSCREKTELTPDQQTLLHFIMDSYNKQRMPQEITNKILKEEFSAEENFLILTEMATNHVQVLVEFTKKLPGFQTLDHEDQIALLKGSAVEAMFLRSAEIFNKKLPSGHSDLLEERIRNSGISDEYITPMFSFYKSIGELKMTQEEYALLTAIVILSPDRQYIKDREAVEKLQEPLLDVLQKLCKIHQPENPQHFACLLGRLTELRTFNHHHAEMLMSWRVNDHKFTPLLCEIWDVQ
compound,measurement,setting,value
CCCCCCCCCCCCCCCCn1cc[n+](C)c1,outcome,[1],inactive
same,outcome,[2],inactive
same,Potency,[3],inactive and 44 µM (active) and 21.9 µM (active)
same,outcome,[4],inactive
same,Potency,[5],15.5 µM (active)
C[C@]12CCC(=O)C=C1CC[C@@H]1[C@@H]2CC[C@]2(C)C(=O)CC[C@@H]12,outcome,[1],inactive
same,Potency,[6],inactive
same,Potency,[7],inactive
same,Potency,[3],inactive
same,outcome,[8],inactive
same,Potency,[9],inactive
O=S(=O)(O)O,Potency,[6],inactive
same,Potency,[3],inactive
same,Potency,[9],inactive
COc1ccc(N)cc1,outcome,[1],inactive
same,Potency,[6],inactive
same,outcome,[2],inactive
same,Potency,[3],inactive
same,Potency,[9],inactive
COP(=O)(OC)C(O)C(Cl)(Cl)Cl (stereo not drawn),outcome,[1],inactive
same,Potency,[6],inactive
same,outcome,[2],inactive
same,Potency,[3],inactive
same,outcome,[8],inactive
same,Potency,[9],inactive
same,outcome,[4],inactive
O=[N+]([O-])c1ccccc1O,Potency,[3],inactive
same,Potency,[9],inactive
Cc1cc(-c2ccc(N)c(C)c2)ccc1N,Potency,[3],inactive
same,Potency,[9],inactive
same,outcome,[4],inactive
same,Potency,[5],inactive
Cc1cc(Cl)ccc1OCC(=O)O,Potency,[6],inactive
same,Potency,[3],inactive
same,Potency,[9],inactive
same,outcome,[4],inactive
same,Potency,[5],inactive
CCNc1nc(Cl)nc(NCC)n1,Potency,[7],inactive
same,Potency,[3],inactive
same,outcome,[8],inactive
same,Potency,[9],inactive
same,outcome,[4],inactive
same,Potency,[5],inactive
same,Potency,[10],inactive
N#CS,Potency,[3],inactive
same,Potency,[9],inactive
same,outcome,[4],inactive
same,Potency,[5],inactive
same,Potency,[10],inactive
O=[N+]([O-])O,Potency,[3],inactive
same,Potency,[9],inactive
same,Potency,[10],inactive
CCC(=O)C(CC(C)N(C)C)(c1ccccc1)c1ccccc1 (stereo not drawn),outcome,[2],inactive
same,Potency,[7],inactive
same,Potency,[3],inactive
same,outcome,[8],inactive
same,Potency,[9],inactive
Nc1ccc(-c2ccc(N)c(Cl)c2)cc1Cl,Potency,[3],inactive
same,Potency,[9],inactive
same,outcome,[4],inactive
same,Potency,[5],inactive
CCCC[n+]1ccc(C)cc1,Potency,[3],inactive
same,Potency,[9],inactive
CCCCCCCCCCCCOS(=O)(=O)O,Potency,[3],49 µM (active) and 24.5 µM (active) and inactive
same,Potency,[9],inactive
same,Potency,[10],inactive
CCCCCCCCCCCC(=O)O,Potency,[3],inactive
same,Potency,[9],inactive
same,Potency,[10],inactive
CCCCCCCCCCCCn1cc[n+](C)c1,Potency,[5],55 µM (active)
CCCC[N+]1(C)CCCC1,Potency,[3],inactive
same,Potency,[9],inactive
same,Potency,[10],inactive
